From PubChem
An excerpt weighted towards active compounds, which were near 0.52% of everything screened.
BCR signal inh: qHTS Assay to Find Inhibitors of Chronic Active B-Cell Receptor Signaling; ABC-DLBCL IkBa-CBG/CBR reporter, luminescence ratio, 4 h; Potency, µM (titrated, usually from 46.1 µM), inactives show at the top dose activity change, negative = inhibition, hits mostly inhibitors; hit rate 0.05% among 340,000; active means well fitted inhibition curve with a large enough effect in the signal ratio, with a control signal flat, not every such curve was filed as active; inconclusive means small, poorly fitted or top-dose-only effect, or effect the other way, or a change in a side signal; the % refers to the signal ratio;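 further: plate controls were basal doxycycline-induced cells for no effect and cells given 10 µM MG132 for full effect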
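Cell line TMD8 (human ABC DLBCL), stably expressing tet-inducible CBG68-IkBa fusion and CBR; IMDM/0.5% FBS; cpd up to 46 uM; dox induction, 4 h, 37C/5% CO2; dual luminescence; green/red ratio; MG132 control.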
uPA surface inh: qHTS for Inhibitors of Cell Surface uPA Generation; cell surface uPA generation assay, qHTS; Potency, µM (top dose mostly 38.3 µM), for inactives: at the top dose activity change, negative = inhibition, most hits filed as inhibitors; hit rate 0.31% among 330,000; AID 540303, 2011; active means well fitted inhibition curve with a large enough effect; inconclusive means small, poorly fitted or top-dose-only effect; inactive means no such curve, though single readings can be large or run the other way; tested in mouse RAW 264.7 cells; further: nearly all actives have a fitted effect of over 55% in size
USP2a inh: qHTS Assay for Inhibitors of Ubiquitin-specific Protease USP2a Using CHOP2 as the Reporter. Ubiquitin carboxyl-terminal hydrolase 2 (Homo sapiens), O75604. USP2 core, Ub-CHOP2 coupled fluorogenic reporter, 485/531. Potency, µM (highest dose often 38.3 µM), without a hit: at the highest dose activity change, negative = inhibition, usual class: inhibitors. hit rate 0.01% among 330,000. AID 463254, 2010;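 further: plate controls were DMSO wells for no effect and full inhibition by NEM control for full effect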
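USP2 core (10nM final) preincubated 30min RT with compound in 20mM Tris-HCl pH 8.0, 2mM CaCl2, 2mM beta-mercaptoethanol, 0.05% CHAPS; 25nM Ub-CHOP2 plus 25nM reporter substrate added, fluorescence (Ex485/Em531) read after 60min.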
GCN5L2 inh: qHTS Assay for Inhibitors of GCN5L2 | Histone acetyltransferase KAT2A (Homo sapiens), Q92830 | GCN5L2 HAT assay, ThioGlo1 CoA-SH fluorescence | Potency, µM (series often up to 58.9 µM), inactives show top-dose activity change, negative = inhibition, hits mostly inhibitors | hit rate 0.21% among 390,000 | AID 504327, 2011
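qHTS, 1536-well. 20nM enzyme, pH 7.5 HEPES/EDTA/Tween-20 buffer; 15 min compound preinc., RT. Start: 75uM H3(1-25), 70uM AcCoA, 50uM ThioGlo1. Read Ex340/Em540 at t=0 (autofluorescence flag) and t=20 min.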
RGS4 inhibitor: Inhibitors of Regulator of G Protein Signaling (RGS) 4: qHTS. hit rate 0.039% among 390,000. Regulator of G-protein signaling 4 (Homo sapiens), P49798. Potency, µM (series often up to 114 µM), for inactives: at the top dose activity change, negative = inhibition, actives largely listed as inhibitors. Transcreener GDP fluorescence polarization, RGS4-accelerated GTP hydrolysis; further: nearly all actives have a fitted effect of over 75% in size
Target sequence (P49798 whole entry, looked up): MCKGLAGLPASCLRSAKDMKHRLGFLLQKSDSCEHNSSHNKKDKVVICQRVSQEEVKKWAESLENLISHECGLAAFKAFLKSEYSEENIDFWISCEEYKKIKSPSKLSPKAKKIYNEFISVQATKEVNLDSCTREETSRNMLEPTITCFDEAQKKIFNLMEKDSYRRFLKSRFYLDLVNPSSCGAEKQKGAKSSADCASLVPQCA
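MLSMR compounds (23 nl, pin-transferred) preincubated 10 min at room temperature with a 500nM (2x) first reagent, then RGS4 at 900nM (2x) plus Transcreener GDP mix added; fluorescence polarization (620/688 nm) read before and after 90 min at 30 °C.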
Eya2 phos inh: qHTS Assay for Inhibitors of the Phosphatase Activity of Eya2; Protein phosphatase EYA2 (Homo sapiens), O00167; recombinant Eya2, OMFP fluorescence dephosphorylation (OMFP is methylfluorescein phosphate); Potency, µM (titrated, usually from 76.9 µM), for the others: at the top dose activity, negative = inhibition, hits mostly inhibitors; hit rate 0.006% among 330,000; AID 488837, 2010
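Eya2 protein (added as 0.2 uM solution) was preincubated with compound for 10 min at ambient temperature in 50 mM HEPES pH 7.5, 50 mM NaCl, 5 uM MgCl2, 0.05% BSA, 1 mM DTT. OMFP (added at 50 uM) then reacted 10 min; fluorescence read at 485/525 nm.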
* marks the source's active call; other numbers are inactive results; ? = inconclusive; . = no result given; ! = a repeat was not active; [ ] = another dose, or the depositor's remark. Unless noted, the call rests on the fitted dose curve; in most records, active means well fitted curve in the direction sought with a large enough effect; inconclusive means small, poorly fitted or top-dose-only effect, or another doubt; inactive means no such curve, though single readings can be large; an effect the other way counts as inactive or inconclusive. Unless noted, on the % scale 0 is the no-effect control and ±100 the full control effect; potency means the concentration at half of the fitted maximal effect.

SMILES	BCR signal inh	uPA surface inh	USP2a inh	GCN5L2 inh	RGS4 inhibitor	Eya2 phos inh
COc1cc(/C=C(\C#N)C(=O)Nc2nnc(C(F)(F)F)s2)ccc1OCc1ccc(C(F)(F)F)cc1C(F)(F)F	.	.	.	7.9µM*	19µM*	1%
O=C(N/N=C/c1ccc(OCCCF)cc1)c1cc(OCC(F)(F)F)ccc1OCC(F)(F)F	7%	0%	3%	0.89µM*	16%	-4%
Cc1nc2c3cc(F)ccc3n(Cc3ccc(F)cc3)c2s1	3%	3.5µM*	0%	-1%	5%[11.4 µM]	-1%
CCOCCOC(=O)c1[nH]c2c(c1C)C(=O)CC(c1ccc(OC)c(OC)c1)C2 (centres undefined)	?	-2%	-3%	-11%	-11%	-1%
Fc1ccc(-c2noc3ncnc(NCC4CCN(Cc5ccc(Cl)cc5)CC4)c23)cc1	.	.	.	-1%	-37%	.
O=C(/C=C/c1ccc([N+](=O)[O-])s1)N1CCCCC1	8%	-14%	4%	-18%	6%	-2%
CCc1cc(=O)[nH]c(SCc2nc(-c3ccc(C(F)(F)F)cc3)no2)n1	.	.	.	2%	-21%	.
C=CCN1c2ccccc2[C@]23C[C@@H](C(=O)OC)N(C(=O)c4ccc(Br)cc4)C2=NC(C(=O)OC)=C(C(=O)OC)[C@H]13	7%	5.6µM*	-8%	20%	-2%	2%
O=C(CCl)N=c1sccn1Cc1cccc2ccccc12	?	0.22µM*	1%	-14%	-14%	3%
COc1ccc(NC(=O)c2cc(-c3ccccc3)nc3c2cnn3C(C)C)cc1	-3%	8.9µM*	-1%	-10%	?	4%
CCOc1cccc(NC(=O)c2sc3nc(-c4ccc(F)cc4)ccc3c2N)c1	.	.	.	35µM*	-13%	.
CCOC(=O)N1CCN(c2nc(-c3ccco3)cc(C(F)(F)F)n2)CC1	0%	3%	0%	4µM*	-1%[11.4 µM]	22%
CCOC(=O)C1CCN(C(=O)c2c(C)oc3c2C(=O)c2ccccc2C3=O)CC1	-3%	?	1%	-6%	1%	-5%
CN(c1ccc(C(=O)NCc2cccs2)cc1)S(=O)(=O)c1ccccc1	0%	2.2µM*	2%	-1%	10%	5%
Cc1ccccc1-c1nc(-c2ccccn2)no1	?	?	1%	-9%	-6%	-6%
Cc1csc(NC(=O)c2ccco2)n1	-1%	5%	-1%	-3%	-5%	13%
O=C(NN=Cc1c(O)ccc2ccccc12)c1ccc2c(c1)OCO2	?	8.9µM*	3%	-7%	17%	-17%
COc1cc2nc(N3CCCN(C)CC3)nc(NC3CCN(Cc4ccccc4)CC3)c2cc1OC	.	.	.	?	3%[56.9 µM]	3%
Cn1cnnc1Sc1ccc(/C=C/C(=O)c2ccc(O)cc2)cc1[N+](=O)[O-]	?	8.9µM*	-1%	-13%	-42%	2%
Cc1ccc2oc(C(=O)N(Cc3cccc(F)c3)C3CCS(=O)(=O)C3)c(C)c2c1 (centres undefined)	.	.	.	-8%	-19%	.
O=C(CNC(=O)c1cccc(F)c1)N/N=C/c1ccc([N+](=O)[O-])s1	-6%	10µM*	1%	-5%	23%	-3%
CCC(C)Sc1ccc(-c2nc3ccc(C)cn3c2NCc2ccccc2)cc1OC (centres undefined)	?	5.6µM*	-2%	-27%	25%	-5%
O=C(COCc1cc(-c2ccc3c(c2)OCO3)on1)NCc1ccccc1Cl	.	.	.	-8%	-1%	.
CCOC(=O)c1ccc(NC(=O)C2CCCN(c3ccc(Sc4ccc(C)cc4)nn3)C2)cc1 (centres undefined)	.	.	.	-10%	25%	.
Cc1cc2c(cc1S(=O)(=O)NCc1ccccc1)OCC(=O)N2	?	1%	0%	25µM*!	-2%	6%
Cn1c(=S)[nH]c2cc(C(=O)N3CCN(Cc4cccs4)CC3)ccc2c1=O	.	.	.	.	2%	.
